Assay results reported in PubChem BioAssay (NCATS).
Results filed as inconclusive are left out. The source made the active and inactive calls. Calls follow the shape of the dose curve; as a rule, active = well fitted curve in the direction sought with a large enough effect; inconclusive = small, poorly fitted or top-dose-only effect, or another doubt; inactive = no such curve, though single readings can be large; an effect the other way counts as inactive or inconclusive.

How the values were obtained:
[1] = test system: Zika virus NS2B-NS3 protease (linked construct); test: Primary screen NINDS Rhodamine qHTS for Zika virus inhibitors (AID 1347160); also: nearly all actives have a fitted effect of over 55% in size; also: potency is read from the fitted curve at half-maximal effect
Procedure, shortened: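 Purified NS2B-NS3 protease with the NS2B hydrophilic domain joined by a flexible linker (25 nM) in 10 mM Tris-HCl pH 8.0, 0.01% Tween 20, preincubated 15 min at RT with compound; Rhodamine110 peptide substrate 1.5 µM; fluorescence change over 15 min; 4-parameter Hill fit.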

[2] = UWB1.289 Cancer Cell Toxicity qHTS against the NCATS CANVASS Library (AID 1347347); also: nearly all actives have a fitted effect of over 60% in size; also: potency is read from the fitted curve at half-maximal effect
Procedure, shortened: (§1)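 1000 cells/well seeded and rested 4 h at 37 °C before pin transfer of compounds in an 11-pnt series. Exposure 72 h at 37 °C/5% CO2; viability by CellTiter-Glo luminescence after 15 min at room temperature.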

[3] = Panc-1005 Cancer Cell Toxicity qHTS against the NCATS CANVASS Library (AID 1347349); also: nearly all actives have a fitted effect of over 60% in size; also: potency is read from the fitted curve at half-maximal effect
Procedure, shortened: as §1

[4] = SW1088 Cancer Cell Toxicity qHTS against the NCATS CANVASS Library (AID 1347350); also: nearly all actives have a fitted effect of over 75% in size; also: potency is read from the fitted curve at half-maximal effect
Procedure, shortened: as §1

[5] = U-118MG Cancer Cell Toxicity qHTS against the NCATS CANVASS Library (AID 1347351); also: potency is read from the fitted curve at half-maximal effect
Procedure, shortened: as §1

[6] = A2780 Cisplatin Sensitive Ovarian Cancer Cell Toxicity qHTS against the NCATS CANVASS Library (AID 1347353); also: nearly all actives have a fitted effect of over 60% in size; also: potency is read from the fitted curve at half-maximal effect
Procedure, shortened: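 A2780 cells, 750/well, settled 4 h at 37 °C, then treated with an 11-point compound series for 72 h. Viability was read as ATPLite luminescence after 10 min at room temperature, with bortezomib as control.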

[7] = UWB1.289-WTBRCA1 Cancer Cell Toxicity qHTS against the NCATS CANVASS Library (AID 1347354); also: potency is read from the fitted curve at half-maximal effect
Procedure, shortened: (§2)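 Cells at 1000/well were given compound 4 h after plating in an 11-point series. Viability was read by CellTiter-Glo luminescence after 72 h at 37 degrees C.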

[8] = HEK-293 Cancer Cell Toxicity qHTS against the NCATS CANVASS Library (AID 1347355); also: nearly all actives have a fitted effect of over 65% in size; also: potency is read from the fitted curve at half-maximal effect; as to outcome: series mostly up to about 46 µM
Procedure, shortened: as §2

[9] = test system: NAD(P)H diaphorase (Clostridium kluyveri); test: Diaphorse counterscreen qHTS: Assay Interference Panel against the NCATS CANVASS Library (AID 1347362)
Procedure, shortened: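 Clostridium kluyveri diaphorase in PBS with 0.01% Tween-20 was preincubated 15 min at room temperature in the dark with compounds (11-point series). Resorufin fluorescence (ex 525/20, em 598/25) was read 5 min after adding resazurin/NADH.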

[10] = KB-8-5-11 Cancer Cell Toxicity qHTS against the NCATS CANVASS Library (AID 1347364); also: nearly all actives have a fitted effect of over 75% in size; also: potency is read from the fitted curve at half-maximal effect
Procedure, shortened: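 KB-8-5-11 cells, 500/well in DMEM + 10% FBS, given compounds in an 11-point series. Incubated 72 h at 37 °C. Viability by CellTiter-Glo luminescence. Confirmation also run with 1 uM tariquidar.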

[11] = SDT Cancer Cell Toxicity qHTS against the NCATS CANVASS Library (AID 1347365); also: nearly all actives have a fitted effect of over 60% in size; also: potency is read from the fitted curve at half-maximal effect
Procedure, shortened: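 SDT dog glioma cells (500/well) exposed to an 11-point compound series for 72 hr at 37C, 5% CO2. Cytotoxicity read as ATP content by CellTiterGlo luminescence; bortezomib titration as control.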

[12] = molecular target: Nuclear receptor subfamily 1 group I member 3 (Homo sapiens) (UniProt Q14994); test: qHTS for Constitutive Androstane Receptor (CAR) Antagonist screened against the NCATS CANVASS Library (AID 1347372);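 also: cells stimulated with 50 nM CITCO agonist so inhibition reflects antagonism; series mostly up to about 46 µM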
Nuclear receptor subfamily 1 group I member 3 (Homo sapiens), sequence (Q14994 whole entry, looked up): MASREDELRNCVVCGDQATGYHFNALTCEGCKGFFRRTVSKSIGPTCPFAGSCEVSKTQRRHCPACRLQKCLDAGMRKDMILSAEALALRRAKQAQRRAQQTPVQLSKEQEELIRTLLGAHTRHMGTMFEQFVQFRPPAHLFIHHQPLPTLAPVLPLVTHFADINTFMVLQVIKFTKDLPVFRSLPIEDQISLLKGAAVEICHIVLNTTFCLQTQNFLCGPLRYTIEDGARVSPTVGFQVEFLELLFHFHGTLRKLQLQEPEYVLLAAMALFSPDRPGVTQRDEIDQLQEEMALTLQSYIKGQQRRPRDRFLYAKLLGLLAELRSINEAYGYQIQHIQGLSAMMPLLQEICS
Procedure, shortened: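 HepG2 cells stably carrying hCAR and a CYP2B6-2.2kb luciferase reporter were exposed to compounds plus 50 nM CITCO for 24hr at 37C. CAR activity was read by ONE-Glo luminescence, with viability measured first by CellTiter-Fluor.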

[13] = qHTS for Hypoxia signaling pathway (HIF-1) antagonists against the NCATS CANVASS Library (AID 1347374); also: nearly all actives have a fitted effect of over 60% in size; also: potency is read from the fitted curve at half-maximal effect
Procedure, shortened: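 HRE-bla ME-180 cells in medium with 0.5% dialyzed FBS received compounds (11-point series) plus CoCl2 (60 uM addition stock) for 17 hrs at 37C. Beta-lactamase activity read with CCF4 (405 nm ex, 460/530 nm em); CellTiter-Glo viability measured in same wells.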

[14] = DH5-alpha competent E. coli microbial cell viability qHTS against the NCATS CANVASS Library (AID 1347377); details: outcome: dose series up to 46.1 µM unless noted
Procedure, shortened: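 DH5-alpha E. coli suspension was exposed to an 11-point compound series overnight at 37 °C. Viable cells quantified by ATP luminescence (BacTiter-Glo) after 20 min at room temperature.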

[15] = qHTS for H2AX Agonists against the NCATS CANVASS Library (AID 1347378);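 also: phospho-H2AX S139 level in CHO-K1 lysates by TR-FRET emission ratio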
Procedure, shortened: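 CHO-K1, 1000 cells/well, o/n 37C; cpd several conc, 3 hr 37C, 0.76% DMSO; lyse 30 min RT; cryptate anti-pH2AX(S139) + d2 anti-H2AX, 24 hr RT; HTRF 665/620.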

[16] = qHTS for Activators of p53 Stress Response Pathway screened against the NCATS CANVASS Library (AID 1347388); also: potency is read from the fitted curve at half-maximal effect
Procedure, shortened: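 p53RE-bla HCT-116 cells (4000/well) were plated 5 h at 37C, exposed to compounds for 16 h at 37C over an 11-point concentration series, then loaded with CCF4 for 2 h at room temperature; 460/530 nm emission ratio read.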

[17] = qHTS assay for small molecule disruptors of mitochondrial membrane potential screened against the NCATS CANVASS Library (AID 1347389); also: nearly all actives have a fitted effect of over 60% in size; also: potency is read from the fitted curve at half-maximal effect
Procedure, shortened: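 HepG2 cells (2,000/well) plated overnight, then exposed to compounds in 11-point qHTS series for 1 h at 37C before 30 min Mito-MPS dye; depolarization read as fall in red aggregate (590 nm) to green monomer (535 nm) fluorescence.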

[18] = Secretion counterscreen for inhibitors of the SERCaMP assay screened against the NCATS CANVASS Library (AID 1347390);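 also: light from luciferase secreted into medium read as a measure of general secretion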; also: potency is read from the fitted curve at half-maximal effect
Procedure, shortened: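 SH-SY5Y-GLuc STOP cells; 4 h attach; cpds 0.001 - 77 uM (qHTS, 11 pts), 20 h 37C/5% CO2; coelenterazine in glow buffer; luminescence, 5 s exposure.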

[19] = qHTS for activators of dead-cell proteases activity screened against the NCATS CANVASS Library (AID 1347392);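 also: luminescence from protease leaking out of membrane-damaged cells cleaving impermeant substrate; rising signal means more cytotoxicity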
Procedure, shortened: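 HepG2 cells (2000/well) attached 18 h at 37C, then exposed 5 h to compounds (11-point qHTS). Dead-cell protease activity read as luminescence from cell-impermeant AAF-aminoluciferin substrate after 15 min at room temperature.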

[20] = qHTS for inhibitors of Wild type Zika virus screened against the NCATS CANVASS Library (AID 1347396); also: potency is read from the fitted curve at half-maximal effect
Procedure, shortened: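 Vero 766 (African green monkey) cells, 1000 per well, attached overnight, then compounds were added in an 11-point series before wild-type Zika virus infection. After 72 h at 37C, cell viability was read as CellTiter Glo luminescence.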

Measured: Potency

C[C@@H](CCC[C@]1(C)C(=O)C=C[C@]23C[C@H]4C[C@H](O[C@@]4(C)C2)C31)C(=O)N[C@@H](CO)C(=O)O (stereo partly specified)
inactive: all assays above

CO[C@@H]1C[C@@H](C[C@H]2CC[C@H](C)[C@H]([C@@H](C)C(=O)O)O2)O[C@]2(O[C@](C)([C@H]3CC[C@@](C)([C@@H]4O[C@@H]([C@H]5O[C@](C)(O)[C@H](C)C[C@@H]5C)C[C@@H]4C)O3)C[C@H]2C)[C@@H]1C
inactive: [15] | [19]
active: [1] 11 µM | [2] 3.34 µM | [3] 3.75 µM | [4] 0.0168 µM | [5] 5.3 µM | [6] 0.0372 µM | [7] 9.41 µM | [8] 0.296 µM | [10] 5.9 µM | [11] 0.0935 µM | [13] 2.11 µM | [16] 3.71 µM | [17] 18.6 µM | [18] 0.484 µM | [20] 1.04 µM

CC1=CC[C@@]2(C[C@@H]1O)[C@@H](C(=O)O)CC[C@H]2C(C)C
inactive: all assays above

C[C@H]1C[C@@H]([C@@H]2CC[C@]34O[C@H](CC[C@@]35C[C@H](C)C(=O)O5)CN24)OC1=O
not listed: [18]
inactive: all other assays above

C[C@@H]1O[C@H](c2c(O)cc(O)c3c(=O)cc(-c4ccc(O)cc4)oc23)[C@H](O)[C@H](O)[C@H]1O
active: [1] 34.9 µM
inactive: all other assays above

C[C@@]12C[C@@H](C[C@H]3C(=O)O[C@@H](c4ccoc4)[C@H](OC(=O)c4ccccc4)[C@@H]31)OC2=O
inactive: all assays above
